Data as given in PubChem BioAssay (NCI).
The panel holds about 83,000 compounds, 20% with a hit somewhere; the sample as a whole holds those more often.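 A percent growth of 40 corresponds to 60% growth inhibition; 0 means no net growth; -100 means all cells died. Active threshold: below 10.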 Activity calls are given as the source filed them.

Experiments:
Assay in all cases: NCI-60 one-dose screen, 48 h (100 = growth as untreated, 0 = no growth, -100 = all killed)
Conditions in all cases: 10 µM unless noted
HCT-15 colon = test system: HCT-15 colon
HT29 colon = test system: HT29 colon
SNB-75 CNS = test system: SNB-75 CNS
SNB-19 CNS = test system: SNB-19 CNS
PC-3 prostate = test system: PC-3 prostate
UACC-62 melanoma = test system: UACC-62 melanoma
LOX IMVI melanoma = test system: LOX IMVI melanoma
SK-MEL-28 melanoma = test system: SK-MEL-28 melanoma
SK-MEL-2 melanoma = test system: SK-MEL-2 melanoma
EKVX NSCLC = test system: EKVX NSCLC
SN12C renal = test system: SN12C renal
UO-31 renal = test system: UO-31 renal
TK-10 renal = test system: TK-10 renal
ACHN renal = test system: ACHN renal
CAKI-1 renal = test system: CAKI-1 renal
A498 renal = test system: A498 renal
MOLT-4 leukemia = test system: MOLT-4 leukemia
SK-MEL-5 melanoma = test system: SK-MEL-5 melanoma
CCRF-CEM leukemia = test system: CCRF-CEM leukemia

Measured: growth

Nc1nc2ncc(CCNc3ccc(C(=O)O)cc3)nc2c(=O)[nH]1
inactive: HCT-15 colon 102% | HT29 colon 97.5% | SNB-75 CNS 110% | SNB-19 CNS 111% | PC-3 prostate 92.4% | UACC-62 melanoma 111% | LOX IMVI melanoma 102% | SK-MEL-28 melanoma 118% | SK-MEL-2 melanoma 96.3% | EKVX NSCLC 120% | SN12C renal 106% | UO-31 renal 86.6% | TK-10 renal 103% | ACHN renal 110% | CAKI-1 renal 98.3% | A498 renal 120% | MOLT-4 leukemia 75.5%

CC(=O)O[C@H]1CC[C@]2(C)[C@H]3CC=C4[C@@H]5CC(C)(C)CC[C@]5(C(=O)NCCNCCN)CC[C@@]4(C)[C@]3(C)CC[C@H]2C1(C)C
inactive: SNB-75 CNS 88% | SK-MEL-5 melanoma 71.4% | SK-MEL-2 melanoma 82.5% | EKVX NSCLC 28.8% | A498 renal 38.6%
active: HCT-15 colon -89.3% | HT29 colon -92.8% | SNB-19 CNS 2.09% | PC-3 prostate -44.3% | UACC-62 melanoma -21.2% | SK-MEL-28 melanoma -85.6% | SN12C renal -89.9% | UO-31 renal -91.6% | TK-10 renal -79% | ACHN renal -100% | CAKI-1 renal -68.7% | CCRF-CEM leukemia -40.1% | MOLT-4 leukemia -39.9%

Cc1cc(N2CCCC2)nc(NC2CCCC(Nc3ccnc4cc(Cl)ccc34)C2)n1 (stereo not drawn)
active: HCT-15 colon -52% | HT29 colon -70% | SNB-75 CNS -68.6% | SNB-19 CNS -20.3% | PC-3 prostate -58.1% | UACC-62 melanoma -79.8% | LOX IMVI melanoma -94.2% | SK-MEL-28 melanoma -77.5% | SN12C renal -49.4% | UO-31 renal -93.3% | TK-10 renal -74.5% | ACHN renal -98% | A498 renal -18.4% | CCRF-CEM leukemia -22.2% | MOLT-4 leukemia -20.8%
inactive: EKVX NSCLC 11.1%

COc1cccc(Nc2nc(SC)nc(-c3cccc([N+](=O)[O-])c3)c2C#N)c1
inactive: HCT-15 colon 79.2% | HT29 colon 78% | SNB-75 CNS 34% | SNB-19 CNS 67.2% | PC-3 prostate 71.2% | SK-MEL-5 melanoma 87.2% | UACC-62 melanoma 78.5% | LOX IMVI melanoma 64.9% | SK-MEL-28 melanoma 76.3% | EKVX NSCLC 64.7% | SN12C renal 68.8% | UO-31 renal 26.7% | TK-10 renal 75.8% | ACHN renal 23.9% | CAKI-1 renal 60.1% | A498 renal 78.5% | CCRF-CEM leukemia 99.6% | MOLT-4 leukemia 98.2%

O=C(N/N=C/c1c[nH]c2ccccc12)c1cc(-c2ccccc2)on1
inactive: HCT-15 colon 71.2% | HT29 colon 102% | SNB-75 CNS 67% | SNB-19 CNS 89.8% | PC-3 prostate 88% | SK-MEL-5 melanoma 91.3% | UACC-62 melanoma 62.8% | SK-MEL-28 melanoma 106% | SK-MEL-2 melanoma 101% | EKVX NSCLC 87.9% | SN12C renal 92.3% | UO-31 renal 60.7% | TK-10 renal 125% | ACHN renal 87.6% | CAKI-1 renal 69.7% | A498 renal 78.6% | MOLT-4 leukemia 69.5%

COc1cccc(-c2nn(C(C)(C)C)cc2-c2ccnc(NCCCNS(=O)(=O)c3cccc4ccccc34)c2)c1
inactive: HCT-15 colon 108% | HT29 colon 103% | SNB-75 CNS 71.2% | SNB-19 CNS 100% | PC-3 prostate 106% | UACC-62 melanoma 108% | LOX IMVI melanoma 99.8% | SK-MEL-28 melanoma 112% | SK-MEL-2 melanoma 111% | EKVX NSCLC 98.9% | SN12C renal 103% | UO-31 renal 91.1% | TK-10 renal 101% | ACHN renal 107% | CAKI-1 renal 96.6% | A498 renal 76.9% | CCRF-CEM leukemia 102% | MOLT-4 leukemia 104%

CSc1nc(Nc2cccc(NC(=O)CCl)c2)c(C#N)c(-c2cccc([N+](=O)[O-])c2)n1
active: LOX IMVI melanoma -69.2% | CCRF-CEM leukemia -14.4% | MOLT-4 leukemia 1.11%
inactive: HCT-15 colon 17.5% | HT29 colon 17.7% | SNB-75 CNS 30.5% | SNB-19 CNS 83.5% | PC-3 prostate 30.5% | UACC-62 melanoma 41% | SK-MEL-28 melanoma 102% | SK-MEL-2 melanoma 57.5% | EKVX NSCLC 74.1% | SN12C renal 34% | UO-31 renal 67.2% | TK-10 renal 137% | ACHN renal 84.2% | CAKI-1 renal 52.2% | A498 renal 96.6%

COc1cc(/C=C/c2cc(O)c3cc(C(C)=O)c(=O)oc3c2)cc2c1O[C@]1(C)CC[C@@H](O)C(C)(C)[C@H]1C2
inactive: HCT-15 colon 14.4% | HT29 colon 60.5% | SNB-19 CNS 48.1% | PC-3 prostate 27.4% | LOX IMVI melanoma 18.8% | SK-MEL-2 melanoma 50.1% | EKVX NSCLC 59.3% | SN12C renal 64.7% | TK-10 renal 97.9% | ACHN renal 40.9% | CAKI-1 renal 29.8% | CCRF-CEM leukemia 22.1%
active: SNB-75 CNS -8.02% | UACC-62 melanoma -11.7% | SK-MEL-28 melanoma -0.116% | UO-31 renal -42.8% | A498 renal -51.5% | MOLT-4 leukemia -5.7%

CSc1nc(Nc2cccc(NC(=O)/C(C#N)=C/c3c(Cl)cccc3Cl)c2)c(C#N)c(-c2cccc([N+](=O)[O-])c2)n1
inactive: HCT-15 colon 28.9% | HT29 colon 49.2% | SNB-75 CNS 47.5% | SNB-19 CNS 72.5% | PC-3 prostate 45.1% | UACC-62 melanoma 33.2% | SK-MEL-28 melanoma 76.7% | SK-MEL-2 melanoma 52.8% | EKVX NSCLC 56.7% | SN12C renal 44.6% | UO-31 renal 33.7% | ACHN renal 57.9% | CAKI-1 renal 24.5% | A498 renal 73.5% | CCRF-CEM leukemia 43.3% | MOLT-4 leukemia 23.9%
active: LOX IMVI melanoma 2.43%

O=C1/C(=C/c2cn(-c3ccccc3)nc2-c2ccccc2)SC(=S)N1CCc1ccccc1
inactive: HCT-15 colon 106% | HT29 colon 104% | SNB-75 CNS 71.9% | SNB-19 CNS 99% | PC-3 prostate 100% | SK-MEL-5 melanoma 101% | UACC-62 melanoma 98% | SK-MEL-28 melanoma 118% | SK-MEL-2 melanoma 108% | EKVX NSCLC 96.6% | SN12C renal 98.6% | UO-31 renal 88.5% | TK-10 renal 106% | ACHN renal 104% | CAKI-1 renal 85.2% | A498 renal 95.7% | CCRF-CEM leukemia 102% | MOLT-4 leukemia 99.4%

CC1=C[C@H]2c3c(c(O)c(O)c4oc5ccccc5c(=O)c34)[C@H](c3cc(O)c(O)c4oc5ccccc5c(=O)c34)[C@H]2C(C)(C)C1
inactive: HCT-15 colon 13.7% | HT29 colon 14.8% | SNB-19 CNS 13.8% | SK-MEL-28 melanoma 18.3% | EKVX NSCLC 18.7% | TK-10 renal 23.1%
active: SNB-75 CNS -29.7% | PC-3 prostate 5.67% | UACC-62 melanoma -65.5% | LOX IMVI melanoma -78.9% | SK-MEL-2 melanoma 0.0517% | SN12C renal 7.6% | UO-31 renal -74% | ACHN renal 6.36% | CAKI-1 renal -24.7% | CCRF-CEM leukemia 5.39% | MOLT-4 leukemia 2.9%

COc1ccc(-c2cc(NC(=O)Nc3ccc4ncsc4c3)no2)cc1
inactive: HCT-15 colon 96.5% | HT29 colon 97.2% | SNB-75 CNS 60.2% | SNB-19 CNS 92.9% | PC-3 prostate 92.6% | SK-MEL-5 melanoma 99.5% | UACC-62 melanoma 95.9% | LOX IMVI melanoma 102% | SK-MEL-28 melanoma 108% | EKVX NSCLC 95.9% | SN12C renal 96.3% | UO-31 renal 106% | TK-10 renal 104% | ACHN renal 99.6% | CAKI-1 renal 91% | A498 renal 100% | CCRF-CEM leukemia 106% | MOLT-4 leukemia 96.1%

COc1ccc(/C=C(\C#N)C(=O)Nc2cccc(Nc3nc(SC)nc(-c4cccc([N+](=O)[O-])c4)c3C#N)c2)cc1OC
inactive: HCT-15 colon 95.3% | HT29 colon 113% | SNB-75 CNS 92% | SNB-19 CNS 104% | PC-3 prostate 94.8% | SK-MEL-5 melanoma 94.8% | UACC-62 melanoma 97% | LOX IMVI melanoma 97.6% | SK-MEL-28 melanoma 105% | EKVX NSCLC 88.2% | SN12C renal 96.5% | UO-31 renal 88.3% | TK-10 renal 176% | ACHN renal 93.8% | CAKI-1 renal 92.7% | A498 renal 102% | CCRF-CEM leukemia 87.7% | MOLT-4 leukemia 93.1%

COc1ccc(-c2nc3ccc(-c4nc5ccc(N6CCN(c7ccc(F)cc7)CC6)cc5[nH]4)cc3[nH]2)cc1OC
inactive: HCT-15 colon 44.7% | HT29 colon 44.3% | SNB-75 CNS 64.3% | SNB-19 CNS 117% | PC-3 prostate 62.7% | UACC-62 melanoma 60.6% | LOX IMVI melanoma 37.1% | SK-MEL-28 melanoma 90.6% | SK-MEL-2 melanoma 109% | EKVX NSCLC 99.6% | SN12C renal 80.7% | UO-31 renal 89% | ACHN renal 62.3% | CAKI-1 renal 84.6% | A498 renal 98.3% | CCRF-CEM leukemia 20.9% | MOLT-4 leukemia 27.9%

COc1cc(C=Nc2oc(-c3ccccc3)c(-c3ccccc3)c2C#N)cc(CN2CCCCC2)c1O
inactive: HCT-15 colon 95.4% | HT29 colon 102% | SNB-75 CNS 66.6% | SNB-19 CNS 98.6% | PC-3 prostate 93.2% | SK-MEL-5 melanoma 98.4% | LOX IMVI melanoma 87.7% | SK-MEL-28 melanoma 110% | SK-MEL-2 melanoma 103% | EKVX NSCLC 95% | SN12C renal 99.5% | UO-31 renal 73.6% | TK-10 renal 107% | ACHN renal 99.6% | CAKI-1 renal 86.6% | A498 renal 72.3% | CCRF-CEM leukemia 101% | MOLT-4 leukemia 86.8%

Clc1ccc2c(NCCCNc3nc(-n4ccnc4)nc4ccccc34)ccnc2c1
inactive: HCT-15 colon 87% | HT29 colon 75.1% | SNB-75 CNS 71.1% | SNB-19 CNS 92.1% | PC-3 prostate 73.3% | UACC-62 melanoma 94.3% | LOX IMVI melanoma 82.1% | SK-MEL-28 melanoma 93.1% | SK-MEL-2 melanoma 103% | EKVX NSCLC 70.3% | SN12C renal 84.4% | UO-31 renal 78.8% | TK-10 renal 102% | ACHN renal 97.7% | A498 renal 78.2% | CCRF-CEM leukemia 75.2% | MOLT-4 leukemia 68%

O=C1NC(=S)NC(=O)C1CC(=O)n1c(-c2ccccc2)nc2ccccc21
inactive: HCT-15 colon 94.3% | HT29 colon 106% | SNB-75 CNS 66.5% | SNB-19 CNS 94.8% | PC-3 prostate 97.7% | SK-MEL-5 melanoma 98.5% | LOX IMVI melanoma 88.7% | SK-MEL-28 melanoma 112% | SK-MEL-2 melanoma 110% | EKVX NSCLC 82.4% | SN12C renal 95.8% | UO-31 renal 73.5% | TK-10 renal 143% | ACHN renal 86.6% | CAKI-1 renal 77.2% | A498 renal 89% | CCRF-CEM leukemia 110% | MOLT-4 leukemia 99.9%
